# From PubChem BioAssay AID1159580 (chemical genetic matrix, 2015)
# Where “and” joins values, the source holds several entries; their conditions need not be identical. Equal entries are not always repeated. Out of some 5,500 compounds screened, about 2,000 (36%) were called active. About 18% were inconclusive and are not listed. Cut-off read from the data, not from the text of the source: active = normalized growth mostly below about 0.91 (no sharp cut-off); inconclusive = no clear call, values can overlap the other calls; inactive = mostly above about 0.92. The list shows a part of the results.
# Test: chemical genetic growth profiling, strain panel (AID 1159580);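 note: tested at 20 µM; growth read once vehicle control cultures reached saturation at 30 °C; 1 = growth at the plate median or of vehicle wells; lower values mean less growth of the strain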
# Conditions: S. cerevisiae deletion strains, growth OD
smiles,measurement,setting,value
CC(C)=CCCC(C)[C@@H]1CC[C@]2(C)C3=C(CC[C@@]12C)C1(C)CC[C@H](O)C(C)(C)C1CC3 (stereo partly drawn),normalized growth,"locus YAL021C, strain ccr4, stronger effect = lower value",1.04 (inactive)
same,normalized growth,"locus YAL026C, strain drs2, stronger effect = lower value",1.04 (inactive)
same,normalized growth,"locus YAL030W, strain snc1, stronger effect = lower value",1.07 [resistant] (active)
same,normalized growth,"locus YBL061C, strain skt5, stronger effect = lower value",1.08 (inactive)
same,normalized growth,"locus YBR009C, strain hhf1, stronger effect = lower value",1.01 (inactive)
same,normalized growth,"locus YBR021W, strain FUR4, stronger effect = lower value",0.941 (inactive)
same,normalized growth,"locus YBR023C, strain chs3, stronger effect = lower value",1.08 (inactive)
same,normalized growth,"locus YBR171W, strain sec66, stronger effect = lower value",1.06 (inactive)
same,normalized growth,"locus YBR229C, strain ROT2, stronger effect = lower value",1.08 (inactive)
same,normalized growth,"locus YBR231C, strain swc5, stronger effect = lower value",1.09 [resistant] (active)
same,normalized growth,"locus YBR279W, strain paf1, stronger effect = lower value",1.07 [resistant] (active)
same,normalized growth,"locus YCL011C, strain gbp2, stronger effect = lower value",1.07 (inactive)
same,normalized growth,"locus YCL016C, strain dcc1, stronger effect = lower value",1.03 (inactive)
same,normalized growth,"locus YCL029C, strain bik1, stronger effect = lower value",1 (inactive)
same,normalized growth,"locus YCL061C, strain MRC1, stronger effect = lower value",1.06 (inactive)
same,normalized growth,"locus YCL069W, strain vba3, stronger effect = lower value",1.07 (inactive)
same,normalized growth,"locus YCR088W, strain abp1, stronger effect = lower value",1.08 [resistant] (active)
same,normalized growth,"locus YDL005C, strain med2, stronger effect = lower value",1.04 (inactive)
same,normalized growth,"locus YDL035C, strain GPR1, stronger effect = lower value",0.886 (inactive)
same,normalized growth,"locus YDL040C, strain nat1, stronger effect = lower value",1.08 [resistant] (active)
same,normalized growth,"locus YDL074C, strain BRE1, stronger effect = lower value",1.34 [resistant] (active)
same,normalized growth,"locus YDL101C, strain DUN1, stronger effect = lower value",1.02 (inactive)
same,normalized growth,"locus YDL185W, strain tfp1, stronger effect = lower value",1.01 (inactive)
same,normalized growth,"locus YDL192W, strain arf1, stronger effect = lower value",1.02 (inactive)
same,normalized growth,"locus YDR001C, strain nth1, stronger effect = lower value",1.07 (inactive)
same,normalized growth,"locus YDR069C, strain doa4, stronger effect = lower value",1.03 (inactive)
same,normalized growth,"locus YDR101C, strain arx1, stronger effect = lower value",0.967 (inactive)
same,normalized growth,"locus YDR137W, strain rgp1, stronger effect = lower value",0.774 (active)
same,normalized growth,"locus YDR159W, strain sac3, stronger effect = lower value",1.05 (inactive)
same,normalized growth,"locus YDR162C, strain NBP2, stronger effect = lower value",0.913 (inactive)
same,normalized growth,"locus YDR195W, strain ref2",1.13 (inactive)
same,normalized growth,"locus YDR297W, strain sur2, stronger effect = lower value",1.07 (inactive)
same,normalized growth,"locus YDR318W, strain mcm21, stronger effect = lower value",1.01 (inactive)
same,normalized growth,"locus YDR334W, strain swr1, stronger effect = lower value",1.05 (inactive)
same,normalized growth,"locus YDR335W, strain msn5, stronger effect = lower value",1.02 (inactive)
same,normalized growth,"locus YDR388W, stronger effect = lower value",1.03 (inactive)
same,normalized growth,"locus YDR392W, strain spt3, stronger effect = lower value",1.02 (inactive)
same,normalized growth,"locus YDR502C, strain sam2, stronger effect = lower value",0.989 (inactive)
same,normalized growth,"locus YEL003W, strain gim4, stronger effect = lower value",1.02 (inactive)
same,normalized growth,"locus YEL037C, strain rad23, stronger effect = lower value",1.06 (inactive)
same,normalized growth,"locus YEL061C, strain CIN8 (second series), stronger effect = lower value",1.06 (inactive)
same,normalized growth,"locus YER015W, strain faa2, stronger effect = lower value",1.08 [resistant] (active)
same,normalized growth,"locus YER016W, strain bim1, stronger effect = lower value",1.07 (inactive)
same,normalized growth,"locus YER110C, stronger effect = lower value",1.05 (inactive)
same,normalized growth,"locus YER111C, strain swi4, stronger effect = lower value",1.08 (inactive)
same,normalized growth,"locus YER155C, strain BEM2 (second series), stronger effect = lower value",1.09 (inactive)
same,normalized growth,"locus YER155C, strain BEM2, stronger effect = lower value",1.1 [resistant] (active)
same,normalized growth,"locus YER167W, strain BCK2, stronger effect = lower value",1.08 (inactive)
same,normalized growth,"locus YFR010W, strain ubp6, stronger effect = lower value",1 (inactive)
same,normalized growth,"locus YGL078C, strain dbp3, stronger effect = lower value",0.889 (active)
same,normalized growth,"locus YGL086W, strain mad1, stronger effect = lower value",1 (inactive)
same,normalized growth,"locus YGL167C, strain pmr1, stronger effect = lower value",1.08 (inactive)
same,normalized growth,"locus YGL173C, strain kem1, stronger effect = lower value",1.02 (inactive)
same,normalized growth,"locus YGL227W, strain vid30, stronger effect = lower value",1.07 (inactive)
same,normalized growth,"locus YGL240W, strain doc1, stronger effect = lower value",1.02 (inactive)
same,normalized growth,"locus YGL248W, strain PDE1, stronger effect = lower value",1.01 (inactive)
same,normalized growth,"locus YGL253W, strain hxk2, stronger effect = lower value",1.04 (inactive)
same,normalized growth,"locus YGR078C, strain PAC10, stronger effect = lower value",1.13 (inactive)
same,normalized growth,"locus YGR135W, strain pre9, stronger effect = lower value",0.996 (inactive)
same,normalized growth,"locus YGR252W, strain gcn5, stronger effect = lower value",0.985 (inactive)
same,normalized growth,"locus YHR013C, strain ard1, stronger effect = lower value",1.15 (inactive)
same,normalized growth,"locus YHR027C, strain rpn1, stronger effect = lower value",1.06 (inactive)
same,normalized growth,"locus YHR030C, strain SLT2, stronger effect = lower value",1.1 [resistant] (active) and 0.945 (inactive)
same,normalized growth,"locus YHR079C, strain IRE1 (second series), stronger effect = lower value",1.05 (inactive)
same,normalized growth,"locus YHR079C, strain IRE1, stronger effect = lower value",0.877 (inactive)
same,normalized growth,"locus YHR094C, strain hxt1, stronger effect = lower value",1.07 (inactive)
same,normalized growth,"locus YHR129C, strain ARP1, stronger effect = lower value",1.06 (inactive)
same,normalized growth,"locus YHR142W, strain chs7, stronger effect = lower value",1.03 (inactive)
same,normalized growth,"locus YHR200W, strain rpn10, stronger effect = lower value",1.01 (inactive)
same,normalized growth,"locus YIL066C, strain RNR3, stronger effect = lower value",1.03 (inactive)
same,normalized growth,"locus YIL073C, strain SPO22, stronger effect = lower value",1.43 [resistant] (active)
same,normalized growth,"locus YIL125W, strain kgd1, stronger effect = lower value",1.01 (inactive)
same,normalized growth,"locus YIR030C, strain dcg1, stronger effect = lower value",1.06 (inactive)
same,normalized growth,"locus YJL092W, strain hpr5, stronger effect = lower value",1.08 (inactive)
same,normalized growth,"locus YJL095W, strain BCK1 (second series), stronger effect = lower value",1.08 [resistant] (active)
same,normalized growth,"locus YJL095W, strain BCK1, stronger effect = lower value",1.14 (inactive) and 0.943 (inactive)
same,normalized growth,"locus YJL115W, strain asf1, stronger effect = lower value",1.06 (inactive)
same,normalized growth,"locus YJL129C, strain trk1, stronger effect = lower value",1.08 (inactive)
same,normalized growth,"locus YJL134W, strain LCB3, stronger effect = lower value",1.07 [resistant] (active)
same,normalized growth,"locus YJL154C, strain vps35, stronger effect = lower value",1.08 (inactive)
same,normalized growth,"locus YJL164C, strain tpk1, stronger effect = lower value",1.02 (inactive)
same,normalized growth,"locus YJL166W, strain qcr8, stronger effect = lower value",1.03 (inactive)
same,normalized growth,"locus YJL168C, strain set2, stronger effect = lower value",1.1 [resistant] (active)
